Consider six compounds from article PMC11062922 (Nature Chemical Biology, 2023).

Read-outs that look alike come from different tables or passages of the source.

Common to all, as to parameters: species or system human, MV4-11 + K-562 + COLO205 + SK-N-BE2 + OVCAR-8
The subject of one test is CDC42BPG. Particulars: read-out: apparent Kd, n = 1.
The next test relates to FLT4. Particulars: read-out: apparent Kd; compound concentrations:100 nM and 1000 nM (sheet 'Samples'); n = 1.
The next test relates to MAP3K1. The following applies: read-out: apparent Kd; compound concentrations:100 nM and 1000 nM (sheet 'Samples'); n = 1.
The next test relates to MAP4K5. The following applies: read-out: apparent Kd; compound concentrations:100 nM and 1000 nM (sheet 'Samples'); n = 1.
In the next test the test system is STK10. The following applies: read-out: apparent Kd; compound concentrations:100 nM and 1000 nM (sheet 'Samples'); n = 1.
The test system of the next test is CAMK4. The following applies: read-out: apparent Kd; compound concentrations:100 nM and 1000 nM (sheet 'Samples'); n = 1.
The subject of a further test is CDK10. Particulars: read-out: apparent Kd; compound concentrations:100 nM and 1000 nM (sheet 'Samples'); n = 1.
In another test the test system is CDK6. The following applies: read-out: apparent Kd; compound concentrations:100 nM and 1000 nM (sheet 'Samples'); n = 1.
The subject of a further test is HSP90B1. Particulars: read-out: apparent Kd; compound concentrations:100 nM and 1000 nM (sheet 'Samples'); n = 1.
Another test concerns MAPK9. Particulars: read-out: apparent Kd; compound concentrations:100 nM and 1000 nM (sheet 'Samples'); n = 1.
Another test concerns CAMK2B. The following applies: read-out: apparent Kd; compound concentrations: 100 nM and 1000 nM (sheet 'Samples'), CATDS: 0.17838032280045099; n = 1.
In a further test the test system is EGFR. Particulars: read-out: apparent Kd; compound concentrations: 100 nM and 1000 nM (sheet 'Samples'), CATDS: 0.186882259763333; n = 1.
The test system of the next test is FN3KRP. Particulars: read-out: apparent Kd; compound concentrations: 100 nM and 1000 nM (sheet 'Samples'), CATDS: 0.322807069227038; n = 1.
For a further test, the system named is NQO2. Particulars: read-out: apparent Kd; compound concentrations: 100 nM and 1000 nM (sheet 'Samples'), CATDS: 0.51408272608471794; n = 1.
The test system of the next test is MAPK11. Particulars: read-out: apparent Kd; compound concentrations: 100 nM and 1000 nM (sheet 'Samples'), CATDS: 0.59050582210334401; n = 1.
The subject of the next test is MAPK14. Particulars: read-out: apparent Kd; compound concentrations: 100 nM and 1000 nM (sheet 'Samples'), CATDS: 0.223513912329704; n = 1.
Another test concerns MAPKAPK2. Particulars: read-out: apparent Kd; compound concentrations: 100 nM and 1000 nM (sheet 'Samples'), CATDS: 0.33085096444850498; n = 1.
The test system of a further test is HSPE1. Particulars: read-out: apparent Kd; compound concentrations:100 nM and 1000 nM (sheet 'Samples'); n = 1.
A further test deals with CDC42BPB. Particulars: read-out: apparent Kd; compound concentrations:100 nM and 1000 nM (sheet 'Samples'); n = 1.
In the next test the test system is PKN1. Particulars: read-out: apparent Kd; compound concentrations:100 nM and 1000 nM (sheet 'Samples'); n = 1.
A further test deals with PRKACA. The following applies: read-out: apparent Kd; compound concentrations:100 nM and 1000 nM (sheet 'Samples'); n = 1.
The test system of another test is PRKACB. The following applies: read-out: apparent Kd; compound concentrations:100 nM and 1000 nM (sheet 'Samples'); n = 1.
Another test deals with PRKG1. Particulars: read-out: apparent Kd; compound concentrations:100 nM and 1000 nM (sheet 'Samples'); n = 1.
The subject of a further test is PRKX;PRKY. Particulars: read-out: apparent Kd; compound concentrations:100 nM and 1000 nM (sheet 'Samples'); n = 1.
In a further test the test system is ROCK1. The following applies: read-out: apparent Kd; compound concentrations:100 nM and 1000 nM (sheet 'Samples'); n = 1.
The subject of the next test is ROCK2. The following applies: read-out: apparent Kd; compound concentrations:100 nM and 1000 nM (sheet 'Samples'); n = 1.
The subject of the next test is RPS6KB1. The following applies: read-out: apparent Kd; compound concentrations:100 nM and 1000 nM (sheet 'Samples'); n = 1.
The mark [1] stands for this setting: compound concentrations:100 nM and 1000 nM (sheet 'Samples').

On to `COc1cc2ncn(-c3cc(O[C@@H](C)c4ccccc4Cl)c(C(N)=O)s3)c2cc1OC` [GSK237700A], for which the potency estimated from few doses is 2140 nM in the test with CDC42BPG (setting [1]); 1530 nM in the test on FLT4; 1500 nM in the test on MAP3K1; 2080 nM with MAP4K5; 1820 nM in the test with STK10.

On to `FC(F)(F)c1cc(Nc2nccc(-c3c(-c4ccc(Cl)cc4)nn4ncccc34)n2)ccc1Cl` [GW829351X], for which the potency estimated from few doses was 2170 nM in the test on CAMK4; 1110 nM in the test with CDK10; 1600 nM in the test with CDK6; 114 nM with HSP90B1; 1950 nM in the test with MAPK9.

In the case of `CS(=O)(=O)CCNCc1cc(-c2cc3c(Nc4ccc(OCc5cccc(F)c5)c(Cl)c4)ncnc3s2)cs1` [GSK300014A], the potency estimated from few doses was 575 nM in the test on CAMK2B, 481 nM in the test on EGFR, 112 nM in the test with FN3KRP and 48.6 nM in the test on NQO2.

As for `Nc1c(C(=O)c2cccc(-c3ccc[n+]([O-])c3)c2)cnn1-c1ccc(F)cc1F` [RO1166259-000], the potency estimated from few doses in the test on CDC42BPG (compound concentrations: 100 nM and 1000 nM (sheet 'Samples'), CATDS: 0.14684216194917399) was 1410 nM; with MAPK11, 10.2 nM; in the test with MAPK14 it was 100 nM; in the test on MAPKAPK2, 31.2 nM.

Consider `O=C(Nc1n[nH]c2nc(-c3ccccc3)ccc12)C1CC1` [SB-708999], for which the values for the potency estimated from few doses in the test on CDC42BPG (setting [1]) and in the test on HSPE1 were 1760 nM and 296 nM, respectively.

In the case of `Cl.Cl.NC[C@H](Cc1ccc(C(F)(F)F)cc1)NC(=O)c1cc(Br)c(-c2ccnc3[nH]ccc23)s1.NC[C@H](Cc1ccc(C(F)(F)F)cc1)NC(=O)c1cc(Br)c(-c2ccnc3[nH]ccc23)s1` [GSK1487252A], the potency estimated from few doses in the test on CDC42BPB is 2460 nM; with PKN1, 2080 nM; with PRKACA, 20.5 nM; in the test with PRKACB, 60.6 nM; with PRKG1 it was 30.2 nM; in the test on PRKX;PRKY it was 593 nM. Moreover, the potency estimated from few doses in the test with ROCK1 is 217 nM; with ROCK2, 180 nM; in the test with RPS6KB1 it was 461 nM.
